Results on 10 molecules are retold here after publication PMC10163288.

A selection follows. The hit rate among all sequences tested is not known here.

Sequences and labels used below:
B1: il10ra_site1_normal_mot_HHH_b2_06090_af2_000000001_0001_1_19_H_._HHH_b1_07022_0001_0000500035_0000001_0 (protein)
chain: SSSSSQEVAELIIEAFRLLLRGDEEEVERLLEELKELAEELNDPALRRLVEILEEAIKAASSSSS
B2: il10ra_site1_sap_19_mot_HHH_b2_07521_000000141_0001_20_37_H_._HHH_b1_07537_af2_0001_0000400008_0000001_0_0001 (protein)
chain: SSSSSDEERLEELLEELKELLEEGDRERFLRVALEVLRLAFQSSDEEALQAVWRLVKKWGSSSSS
B3: il10ra_site1_normal_mot_HHH_b1_03094_000000294_0001_1_20_H_._HHH_b1_05478_af2_0001_0000100005_0000001_0 (protein)
chain: SSSSDEENQEALELSLEALRLALRGDPEKAREVLEEAFELAERANNERLLRIIEELLEALHSSSS
B4: il10ra_site1_normal_mot_HHH_b1_06789_af2_000000041_0001_1_20_H_._HHH_b1_02788_0001_0000100006_0000001_0 (protein)
chain: SSSSDLEEEIEEAIEEARENGDELIVQILEILLRQIRRDGSPNARWLVRQVIKALKNLLENSSSS
B5: il10ra_site1_sap_24_mot_HHH_b2_06857_af2_000000179_0001_42_54_H_._HHH_b1_04179_af2_0001_0000200006_0000001_1_0001 (protein)
chain: SSSSSDATRELYRLSKEAAELLAEGNPEEAQRVAEEAFELAEEAGNRVLLHAIEHLLRDISSSSS
B6: il10ra_site1_normal_mot_HHH_b2_07521_000000141_0001_20_37_H_._HHH_b1_01332_0001_0000100002_0000001_0_af2pred_0001 (protein)
chain: SSSSDEEEKRLRLALRLARFLIEQGDEEAARKLLEWIRELAKRANDEEALEEAQRLLEEVGSSSS
B7: il10ra_site1_normal_mot_HHH_b1_01879_000000050_0001_1_18_H_._HHH_b1_04021_0001_0000200009_0000001_0_af2pred_dldesign_0_af2pred (protein)
chain: SSSSSELDALLAALEAAVAAGDEAAVRELSVRVSRLALEANNKEVLKKVFDLMVDFYKKLSSSSS
B8: il10ra_site1_sap_20_mot_HHH_b1_05126_000000053_0001_38_52_H_._HHH_b2_05116_af2_0001_0000900047_0000001_0_0001 (protein)
chain: SSDEREELKEEVEEEVEKAVENKDPELVKEIIAKALMEAARLRDDQLSMAIIRIYARANQLLQSS
B9: il10ra_site1_normal_mot_HHH_b2_08144_af2_000000046_0001_38_52_H_._HHH_b1_00696_0001_0000600035_0000001_0 (protein)
chain: SSSSTEEIQRIMELLRRAAELLNEGNPEEAEKLIEEAEELVKEANDPLLEIQLRFLERDINSSSS
B10: il10ra_site1_sap_23_mot_HHH_b1_01233_000000085_0001_1_18_H_._HHH_b1_01214_0001_0000100002_0000001_0_0001 (protein)
chain: SSSSDEEHIEELARAVERQLEQLSKYDPRLLERLAEAARKALELWDEELAREIEELAKELLSSSS

This test deals with il10ra, Q13651. Nature of the test: yeast display titration.
Chain of il10ra, Q13651 (Q13651 whole entry): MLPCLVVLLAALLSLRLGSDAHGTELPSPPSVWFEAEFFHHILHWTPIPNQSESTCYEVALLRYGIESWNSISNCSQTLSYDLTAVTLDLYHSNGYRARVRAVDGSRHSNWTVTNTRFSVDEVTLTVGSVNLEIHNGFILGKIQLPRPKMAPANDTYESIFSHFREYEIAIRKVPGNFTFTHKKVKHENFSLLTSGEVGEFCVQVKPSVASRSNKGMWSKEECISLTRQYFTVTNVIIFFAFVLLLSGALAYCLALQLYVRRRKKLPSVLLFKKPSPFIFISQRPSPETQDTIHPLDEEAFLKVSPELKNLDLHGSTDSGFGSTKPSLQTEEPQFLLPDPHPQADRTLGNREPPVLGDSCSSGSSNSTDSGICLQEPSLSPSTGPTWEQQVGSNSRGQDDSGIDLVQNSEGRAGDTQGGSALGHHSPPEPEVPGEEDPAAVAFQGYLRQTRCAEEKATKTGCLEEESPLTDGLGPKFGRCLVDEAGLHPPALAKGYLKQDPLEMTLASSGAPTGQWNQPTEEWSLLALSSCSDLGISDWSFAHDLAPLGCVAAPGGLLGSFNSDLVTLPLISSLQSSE
For B1, the “apparent Kd” value was “no binding seen (inactive)”.

B2: the “apparent Kd” value was “no binding seen (inactive)”.

As to B3, the “apparent Kd” value was “no binding seen (inactive)”.

Regarding B4, the “apparent Kd” value was “no binding seen (inactive)”.

B5: the “apparent Kd” value is “no binding seen (inactive)”.

On to B6, for which the “apparent Kd” value is “no binding seen (inactive)”.

With B7, the “apparent Kd” value was “no binding seen (inactive)”.

B8: the “apparent Kd” value was “no binding seen (inactive)”.

Regarding B9, the “apparent Kd” value was “no binding seen (inactive)”.

B10: the “apparent Kd” value was “no binding seen (inactive)”.
